# Source: PubChem BioAssay (National Center for Advancing Translational Sciences (NCATS))
# WRN helicase inh: WRN helicase (human) inhibition; AID 651768; WRN helicase unwinding, fluorescent forked duplex, kinetic; 360,000 tested, 0.46% active; Potency, µM (titrated, usually from 114 µM), inactives show at the top dose activity change, negative = inhibition, actives largely listed as inhibitors; Q14191; further: potency means the concentration at half of the fitted maximal effect; nearly all actives have a fitted effect of over 55% in size
# Target sequence (Q14191 whole entry, looked up): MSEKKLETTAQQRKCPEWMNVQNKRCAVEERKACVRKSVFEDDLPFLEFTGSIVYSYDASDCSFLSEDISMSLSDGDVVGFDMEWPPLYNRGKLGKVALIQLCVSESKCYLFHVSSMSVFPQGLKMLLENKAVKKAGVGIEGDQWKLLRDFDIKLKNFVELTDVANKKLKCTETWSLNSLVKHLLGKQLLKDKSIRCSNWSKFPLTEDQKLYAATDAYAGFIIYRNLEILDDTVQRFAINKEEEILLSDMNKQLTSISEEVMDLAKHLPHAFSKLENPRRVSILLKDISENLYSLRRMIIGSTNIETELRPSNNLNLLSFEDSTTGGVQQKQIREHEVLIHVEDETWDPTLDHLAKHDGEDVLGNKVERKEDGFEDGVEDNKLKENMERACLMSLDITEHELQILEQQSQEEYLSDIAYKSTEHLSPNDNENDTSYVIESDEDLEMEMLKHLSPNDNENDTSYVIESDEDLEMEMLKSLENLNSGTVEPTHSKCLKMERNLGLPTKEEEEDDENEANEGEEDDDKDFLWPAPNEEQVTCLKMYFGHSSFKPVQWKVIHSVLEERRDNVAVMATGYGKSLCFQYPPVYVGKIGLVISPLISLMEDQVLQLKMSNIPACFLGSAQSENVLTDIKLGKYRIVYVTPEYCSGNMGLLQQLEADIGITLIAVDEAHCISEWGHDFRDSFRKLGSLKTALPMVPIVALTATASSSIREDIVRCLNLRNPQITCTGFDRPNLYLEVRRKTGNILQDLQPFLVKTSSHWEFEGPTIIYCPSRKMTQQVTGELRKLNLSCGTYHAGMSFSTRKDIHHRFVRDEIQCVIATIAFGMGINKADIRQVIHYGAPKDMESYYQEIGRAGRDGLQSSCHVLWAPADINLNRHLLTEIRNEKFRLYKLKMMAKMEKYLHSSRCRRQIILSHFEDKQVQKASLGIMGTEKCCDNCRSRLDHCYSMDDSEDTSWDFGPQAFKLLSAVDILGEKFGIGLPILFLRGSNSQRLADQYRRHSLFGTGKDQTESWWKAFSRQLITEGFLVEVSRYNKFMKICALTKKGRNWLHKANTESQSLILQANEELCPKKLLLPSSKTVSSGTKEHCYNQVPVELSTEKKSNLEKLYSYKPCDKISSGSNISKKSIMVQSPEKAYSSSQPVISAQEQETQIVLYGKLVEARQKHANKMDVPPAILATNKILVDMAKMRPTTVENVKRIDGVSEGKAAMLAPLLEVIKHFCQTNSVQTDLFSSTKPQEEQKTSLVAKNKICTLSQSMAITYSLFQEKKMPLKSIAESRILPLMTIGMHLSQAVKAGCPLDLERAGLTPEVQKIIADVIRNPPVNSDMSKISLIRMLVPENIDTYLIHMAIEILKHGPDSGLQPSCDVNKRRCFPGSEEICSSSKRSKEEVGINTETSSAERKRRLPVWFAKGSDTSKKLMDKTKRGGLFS
#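 Kinetic red-fluorescence monitoring (525/598 nm) tracks WRN helicase activity after 100 nM fluorophore-quencher forked duplex and 2 mM ATP are added to 20 nM enzyme pretreated 15 min at room temperature with compound.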
# PLK1 PBD block: blocks phosphopeptide binding to human PLK1 polo-box domain | Plk1 PBD binding of FITC phosphopeptide, fluorescence polarization | Potency, µM, for inactives: max response, negative = inhibition, most hits filed as inhibitors | 360,000 tested, 2.8% active; further: potency means the concentration at half of the fitted maximal effect; series mostly up to about 57 µM; nearly all actives have a fitted effect of over 65% in size
# PI5P4K alpha inh: inhibitors of human PI5P4K alpha | AID 652105 | max response, % | PI5P4Kalpha enzyme, ADP-Glo luminescence, 60 min; hits give low values | P48426 | 330,000 tested, 1.2% active; active means max response of -50% or lower; inconclusive means between -30% and -50%; inactive means -30% or higher; further: value at the top dose of about 77 µM
#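 PI5P4Kalpha ADP-Glo assay; 5 microM ATP final; 60 min RT reaction; HEPES pH 7.4/EGTA/CHAPS, 5% DMSO; controls lacking substrate or enzyme; luminescent end-point.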
# USP1 inh: USP1/UAF1 (human) deubiquitinase inhibition; Potency, µM (doses to about 57.1 µM), for the others: at the highest dose activity change, negative = inhibition, most hits filed as inhibitors; 390,000 tested, 0.23% active; recombinant USP1/UAF1, Ub-Rhodamine cleavage fluorescence; O94782; further: potency means the concentration at half of the fitted maximal effect; nearly all actives have a fitted effect of over 60% in size
#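 USP1/UAF1 complex (1 nM) preincubated 15 min at room temperature with compound, then Ub-Rho substrate (150 nM final) added. Kinetic fluorescence at 480/540 nm over 6 reads at 60 s intervals; 50 mM HEPES pH 7.8, 0.5 mM EDTA, 0.1 mg/ml BSA, 1 mM TCEP, 0.01% Tween-20.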
# USP2a block: USP2a (human) protease inhibition. O75604. USP2 core, Ub-CHOP2 coupled fluorogenic reporter, 485/531. Potency, µM (top dose mostly 38.3 µM), for inactives: top-dose activity change, negative = inhibition, most hits filed as inhibitors. 330,000 tested, 0.01% active. AID 463254;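 further: potency means the concentration at half of the fitted maximal effect; plate controls were DMSO wells for no effect and full inhibition by NEM control for full effect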
#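 Deubiquitinase activity read as fluorescence (485/531 nm) after Ub-CHOP2 cleavage activates the enterokinase reporter on its substrate; USP2 core 10nM, Ub-CHOP2 and substrate 25nM each, 30min compound preincubation then 60min RT; data normalized to NEM, curves fitted.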
# An asterisk follows results filed as active; ? = inconclusive; / = no result given; [ ] = another dose, or the depositor's remark. An excerpt weighted towards active compounds, which were near 3.3% of everything screened. Unless noted, the call rests on the fitted dose curve; in most records, active means well fitted curve in the direction sought with a large enough effect; inconclusive means small, poorly fitted or top-dose-only effect, or another doubt; inactive means no such curve, though single readings can be large; an effect the other way counts as inactive or inconclusive. Unless noted, on the % scale 0 is the no-effect control and ±100 the full control effect.
SMILES,WRN helicase inh,PLK1 PBD block,PI5P4K alpha inh,USP1 inh,USP2a block
COc1ccc(-n2c(COc3cccc4ccccc34)nnc2SC(C)C(=O)O)cc1 (stereo not given),4%,-16%,-97*,-10%,-5%
Cc1c(C(=O)NCc2ccccc2Br)oc2c1-c1[nH]ncc1CC2,/,/,/,-6%,/
N#C/C(=C/c1ccc(-c2cccc([N+](=O)[O-])c2)o1)C(=O)Nc1nc(-c2cccs2)cs1,-12%,-18%,-62*,-16%,/
COc1ccc(C(=O)c2cccc(C(=O)c3ccc(OC)c(C)c3)c2)cc1C,-1%[57.1 µM],5%,0,-18%,2%
O=C(CCl)N1c2ccccc2OCC1c1ccccc1 (stereo not given),-11%,?,-5,-8%,6%
Cc1nc(-c2ccccc2)sc1C(=O)O,-14%,-3%,?,-2%,-1%
COc1ccc(OC)c(S(=O)(=O)N2Cc3ccccc3CC2C(=O)Nc2ccc(C(C)=O)cc2)c1 (stereo not given),/,/,/,-12%,/
COc1cc(/C=N/NC(=O)c2nonc2C)ccc1O,-5%,6%,-4,-8%,0%
Fc1cccc(Cl)c1/C=N/n1c(-c2cccnc2)n[nH]c1=S,-3%,17µM*,?,-23%,-1%
N#Cc1c(-c2ccccc2)cc(-c2ccccc2)nc1SCC(O)CS(=O)(=O)Cc1ccc(Cl)cc1 (stereo not given),/,/,/,-19%,/
O=C(O)C1CC(=O)N(c2ccc(F)cc2)C1 (stereo not given),8%,27µM*,-3,-18%,3%
CCC1(C)Cc2c(C#N)c(N)n(N)c(=S)c2CO1 (stereo not given),6%,27µM*,-7,-3%,0%
O=C(CSc1nnc2c(n1)[nH]c1ccccc12)Nc1ccc2c(c1)OCO2,-22%,27µM*,/,-7%,-1%
CCc1c(C)c(C#N)c2[nH]c3ccccc3n2c1=S,-5%,13µM*,-25,-19%,0%
COC(=O)C1=C(C)N(CCc2c[nH]c3ccccc23)C(=O)/C1=C\N(C)C,-6%,24µM*,-15,-2%,3%
O=C(O)C1Nc2c(cccc2C(F)(F)F)C2C=CCC12 (stereo not given),/,/,/,/,5%
CCc1nnc(NC(=O)c2cc(C)nc3ccccc23)s1,-10%,-5%,4,0%,-1%
COc1ccccc1NC(=O)N1CC(=O)Nc2sc3c(c2C1c1ccccc1)CCCC3 (stereo not given),/,/,/,-8%,/
CCN(CC)S(=O)(=O)c1ccc(N2CCOCC2)c(NC(=S)NC(=O)c2ccco2)c1,-13%,24µM*,-11,?,-1%
O=C(Nc1ccc(Cl)cc1)N1CCN(c2ccccc2)CC1,1%,27µM*,-4,-13%,0%
CCOC(=O)c1ccc2nc(C)cc(Nc3ccc(OC(C)C)cc3)c2c1,/,/,/,-30%,/
COc1cc(OC)cc(-c2nc3nc(C)c(CCC(=O)Nc4ccc(C)c(C)c4)c(C)n3n2)c1,/,/,/,-16%,/
O=C(Nc1ccccc1SC(=O)c1ccccc1)c1ccccc1,0%,4.2µM*,?,-32%,/
O=C1C(N2CCOCC2)=C(n2nnc3ccccc32)C(=O)c2ccccc21,-1%,-28%,-10,14µM*,-4%
COc1cc2c(cc1OC)n(CC(=O)NC1CCCCCC1)n1c(C)cc(=O)nc21,-6%,27µM*,-5,-9%,4%
SMILES,WRN helicase inh,PLK1 PBD block,PI5P4K alpha inh,USP1 inh,USP2a block
CCOc1ccc(N2C(=O)CC(Sc3n[nH]c(-c4ccccc4)n3)C2=O)cc1 (stereo not given),-2%,?,-7,-13%,1%
c1ccc2c(c1)N1CCCN=C1N2CCN1CCCCC1,4%,27µM*,3,-9%,4%
COc1cc(/C=C2/C(=O)NN(c3ccc(C)c(Cl)c3)C2=O)cc([N+](=O)[O-])c1O,?,?,-67*,?,-2%
Cc1ccc(S(=O)(=O)NCC(=O)N2CCC(C)CC2)cc1,6%,30µM*,-4,-1%,-1%
Cc1ccc(/C=C(\CCC(=O)O)c2nc3ccccc3s2)cc1[N+](=O)[O-],-19%,?,-11,-12%,-2%
CCN1CCOC(=O)C1CC(=O)Nc1cc(C)cc(C)c1 (stereo not given),/,/,/,-4%,/
COC(=O)C(NC(=O)c1ccccc1)=C(C)C,11%,3.4µM*,?,-16%,2%
O=C(/C=C/c1ccco1)NC(=S)Nc1cccc(-c2nc3ccccc3o2)c1,50µM*,-25%,-64*,1%,1%
O=C(O)CN1C(=O)/C(=C\c2cc(Br)ccc2OCc2ccc(F)cc2)SC1=S,?,21µM*,?,?,-7%
COc1ccc(NC(=O)c2cc3c(s2)-c2c(C)cccc2OC3)cc1Cl,/,/,/,1%,/
CCN(CCCNc1cc2c(c(N)c1S(=O)(=O)O)C(=O)c1ccccc1C2=O)c1ccccc1,5%[11.6 µM],?,-56*,-33%,/
COc1ccc(-c2cc(-c3ccccc3)nc(SCC(=O)CC(=O)OC(C)C)c2C#N)cc1,/,/,/,-19%,/
CCc1nn(-c2ccccc2)c2nc(-c3cccc(OC)c3)c3cc(OC)c(OC)cc3c12,/,/,/,-27%,/
O=C(CCN1C(=O)c2ccccc2Sc2ncccc21)Nc1ccc(F)cc1,/,/,/,12%,/
Cc1ccc(Cl)cc1-n1ncc2c(Nc3ccc4c(c3)OCCO4)ncnc21,/,/,/,-15%,/
Cc1nnc(SCC(=O)Nc2ccc(N(C)C)cc2)[nH]c1=O,/,/,/,1%,/
CC(C)CCNC(=O)N1CCN(S(=O)(=O)c2ccc3c(ccn3C)c2)CC1,/,/,/,-23%,/
CCN(c1ccccc1)S(=O)(=O)c1ccc(NC(=O)c2nc(S(C)(=O)=O)ncc2Cl)cc1,-13%,17µM*,5,-12%,-1%
Cc1ccc(NC(=S)c2nc3ccccc3s2)cc1,-30%,-15%,5,-11%,1%
COc1ccccc1CNC(=O)C1CCN(C2=NS(=O)(=O)C(c3ccc(C)c(C)c3)=C2C)CC1,/,/,/,-24%,/
Cc1cc(C)n(-c2nc(C)c(C)c(=O)n2CC(=O)Nc2cccc([N+](=O)[O-])c2)n1,/,/,/,-8%,/
CC1=NC(C)(C)Cc2ccccc21,5%,3%,/,-5%,0%
Cc1c(C(=O)Nc2ccc(F)cc2F)oc2ccc3c(c12)C(=O)CC(C)(C)O3,/,/,/,-2%,/
COc1ccc(-n2c(O)c(/C=N/Nc3nc(C)cc(C)n3)c3ccccc3c2=O)cc1OC,-34%,-8%,10,-27%,3%
CCOC(=O)CSC1=NC(=O)/C(=C/c2ccc(Br)cc2)S1,-28%,0.84µM*,-55*,-1%,2%
Cc1ccc2nc(Cl)c3nnnn3c2c1,10%,15µM*,-1,-30%,-3%
O=S(=O)(O)Sc1ccccc1,30%,6µM*,-19,?,/
COCCNc1c2c(nc3ccccc13)CCC2,5%,0%,0,-3%,-2%
Cn1c2ccccc2c2cc(/C=N/NC(=O)c3cc(O)cc(O)c3)ccc21,?,-24%,-74*,-15%,1%
CNS(=O)(=O)c1ccc(NC(=S)Nc2ccc3c(c2)OCO3)cc1,-10%,19µM*,?,-16%,4%
